Screening data as filed in PubChem.
A selection: hits, their analogues and other compounds. The true share with any hit is near 4.3%.
FGF22 binding: FGF22 (human) thermal shift binding. Q9HCT0. recombinant FGF22 thermal shift, SYPRO orange fluorescence; percent of sucrose octasulfate shift, DMSO zero. activity (Tm shift, normalised), % at 9.99 µM. hit rate 1.5% among 340,000;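 active means mean Tm shift, scaled 0 neutral to 100 positive control, at about 1.3% or above, every replicate too, limit read from the data; inconclusive means no clear call, values can overlap the other calls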
MITF act: increases MITF-driven TRPM1 promoter luciferase signal; SK-MEL-5 TRPM1-promoter luciferase, 24 h; % of positive control, neutral wells = 0; activation, % at 12.5 µM; hit rate 0.75% among 300,000;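 active means mean activation of at least 80% with every replicate also reaching 80%; inconclusive means mean reaches 80% but some replicate falls short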
MLL AF4-AF9 inh: inhibitors of human MLL-AF4/AF9 interaction; P42568; AlphaScreen, biotin-AF4 peptide binding to FLAG-AF9; inhibition, % at 10 µM; hit rate 0.47% among 350,000;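 active means every replicate reaching a set inhibition limit, whatever the replicate mean, cut at about 25% in these data; inconclusive means mean inhibition reaches that limit but some replicates miss it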
Target sequence (P42568 whole entry, looked up): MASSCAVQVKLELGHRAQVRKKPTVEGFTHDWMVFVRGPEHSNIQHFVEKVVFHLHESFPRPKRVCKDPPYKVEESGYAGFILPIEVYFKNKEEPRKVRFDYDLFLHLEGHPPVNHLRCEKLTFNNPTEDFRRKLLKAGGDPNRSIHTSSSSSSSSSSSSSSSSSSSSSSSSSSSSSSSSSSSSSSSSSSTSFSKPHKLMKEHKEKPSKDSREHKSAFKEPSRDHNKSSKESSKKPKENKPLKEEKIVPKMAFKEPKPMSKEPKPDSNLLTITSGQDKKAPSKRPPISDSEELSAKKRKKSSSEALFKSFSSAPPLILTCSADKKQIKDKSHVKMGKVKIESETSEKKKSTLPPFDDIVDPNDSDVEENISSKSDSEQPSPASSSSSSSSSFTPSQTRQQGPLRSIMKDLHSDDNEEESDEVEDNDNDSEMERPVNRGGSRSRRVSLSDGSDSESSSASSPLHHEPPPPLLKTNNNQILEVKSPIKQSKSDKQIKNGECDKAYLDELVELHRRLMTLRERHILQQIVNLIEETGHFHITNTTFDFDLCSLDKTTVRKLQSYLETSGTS
Wnt act: activators of Wnt/beta-catenin signaling | Wnt/beta-catenin reporter cell assay, activator, plate reader | activation, % at 9.35 µM | hit rate 1.2% among 300,000 | AID 743398; in the data active means activation above about 30%, passing the limit was not always enough; inconclusive means no clear call, values can overlap the other calls
SMARCA2 act: SMARCA2 function activation, primary screen; activation, % at 9.1 µM; hit rate 1% among 370,000; MG213 cells, MMTV-luciferase reporter, dexamethasone, overnight; in the data active means activation above about 7.8%
esBAF inh: blocks esBAF chromatin remodeling in mouse ES cells; reporter increase, % at 12.5 µM; AID 602393; Bmi1-luciferase knock-in reporter, 24 h; 100% = twice the neutral-well signal; hit rate 2% among 350,000; in the data active means activation above about 40%; inconclusive means no clear call, values can overlap the other calls;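 further: a rise in the Bmi1 reporter signal indicates esBAF inhibition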
A number is an active result.

Results for CC(C)(C)C1CCC(=NNc2nc3ccccc3[nH]2)CC1 (stereo unspecified) ?
MITF act: inactive; MLL AF4-AF9 inh: inactive; Wnt act: inactive; SMARCA2 act: inactive

Results for O=C(c1ccccc1F)N1CC(=O)N2[C@H](CO)[C@@H](c3ccc(-c4ccc(F)cc4)cc3)[C@H]2C1 ?
FGF22 binding: inactive; MLL AF4-AF9 inh: inactive

What do the screens show for `COc1ccc(NC(=O)N[C@@H]2C=C[C@H](CC(=O)NC3CCCCC3)O[C@H]2CO)cc1`?
FGF22 binding: inactive; MLL AF4-AF9 inh: inactive; esBAF inh: inactive

Results for Fc1ccccc1OCCCCN1CCCCC1 ?
FGF22 binding: inactive; MITF act: active; MLL AF4-AF9 inh: inactive; Wnt act: inactive; SMARCA2 act: inactive; esBAF inh: inactive

Results for NC(=O)c1cc(-c2ccccc2)sc1NC(=O)CN1CCCCC1 ?
FGF22 binding: 43; MITF act: inactive; MLL AF4-AF9 inh: inactive; Wnt act: inactive; SMARCA2 act: inactive

How did c1ccc(COc2ccc(OCCN3CCCC3)cc2)cc1 do in these assays?
MITF act: inactive; SMARCA2 act: inactive

Results for O=C(N/N=C/c1cccc(F)c1)c1cc(-c2ccco2)nc2ccccc12 ?
MITF act: inactive; Wnt act: inactive; SMARCA2 act: inactive; esBAF inh: 79.0

Results for CCCn1c(N)c(N(CCOC)C(=O)/C=C/c2ccc(C(=O)OC)cc2)c(=O)[nH]c1=O ?
FGF22 binding: 43; MITF act: inactive; MLL AF4-AF9 inh: inactive; Wnt act: inactive; SMARCA2 act: inactive

How did C=C(C)c1sc(-c2ccc(Cl)cc2)nc1C do in these assays?
FGF22 binding: inactive; MITF act: inactive; MLL AF4-AF9 inh: inactive; Wnt act: inactive; SMARCA2 act: inactive; esBAF inh: 49

Results for CCOC(=O)Cc1csc(NC(=O)c2ccc(F)cc2)n1 ?
FGF22 binding: inactive; MITF act: inactive; MLL AF4-AF9 inh: inactive; Wnt act: inactive; SMARCA2 act: inactive; esBAF inh: inactive

Results for C[C@@H]1CN([C@@H](C)CO)S(=O)(=O)c2ccc(C#CC3CCCCC3)cc2O[C@@H]1CN(C)C ?
FGF22 binding: inactive; MLL AF4-AF9 inh: inactive; esBAF inh: inactive

What do the screens show for `COc1ccc(-c2cc(=O)c3ccccc3o2)cc1`?
FGF22 binding: inactive; MITF act: inactive; MLL AF4-AF9 inh: inactive; Wnt act: inactive; SMARCA2 act: inactive; esBAF inh: 63

How did COC(=O)[C@@]12CCCCC3=C1N(CCC3)C(=O)[C@H]2CC(=O)NCc1ccccc1 do in these assays?
SMARCA2 act: inactive

How did COc1ccc(-c2ccc(-c3noc(-c4ccco4)n3)c(OC)n2)cc1 do in these assays?
MITF act: inactive; Wnt act: inactive; SMARCA2 act: inactive; esBAF inh: 47.9

Results for CCOC(=O)c1ccc(N/C=C\C(=O)c2cccc(OC)c2)cc1 ?
MITF act: 96.0; SMARCA2 act: inactive

How did COc1ccc(NC(=O)c2ccccc2NC(=O)COc2ccccc2)cc1 do in these assays?
MITF act: inactive; SMARCA2 act: inactive

What do the screens show for `Cc1ccc(NC(=O)Nc2cccs2)nc1`?
MITF act: inactive; Wnt act: inactive; SMARCA2 act: inactive

What do the screens show for `O=C(Nc1cccc(O)c1)C(=O)Nc1ccccn1`?
FGF22 binding: inactive; MITF act: inactive; MLL AF4-AF9 inh: inactive; Wnt act: inactive; SMARCA2 act: inactive; esBAF inh: inactive

Results for Cc1ccc(/C=C2\SC(N3CCCC3)=NC2=O)cc1 ?
FGF22 binding: inactive; MLL AF4-AF9 inh: inactive; Wnt act: inactive; SMARCA2 act: inactive

What do the screens show for `CC(C)NC(=O)N[C@@H]1C=C[C@@H](CC(=O)NCCN2CCCC2)O[C@H]1CO`?
FGF22 binding: inactive; MLL AF4-AF9 inh: inactive; esBAF inh: inactive

Results for Cc1ccc(C(=O)CCC2CCCCC2=O)cc1 (stereo unspecified) ?
MITF act: inactive; Wnt act: inactive; SMARCA2 act: inactive; esBAF inh: 45

What do the screens show for `COCCNC(=O)c1cc2cc3ccc(OC)cc3nc2o1`?
FGF22 binding: inactive; MITF act: inactive; MLL AF4-AF9 inh: inactive; Wnt act: inactive; SMARCA2 act: inactive; esBAF inh: inactive

How did COCC(=O)N1CCC2(CC1)CN(Cc1nccs1)[C@H](CO)c1c2c2ccc(OC)cc2n1C do in these assays?
FGF22 binding: inactive; MLL AF4-AF9 inh: inactive

How did C[C@H]1CN([C@@H](C)CO)C(=O)c2cccc(N(C)C)c2O[C@@H]1CN(C)Cc1ccc(Oc2ccccc2)cc1 do in these assays?
FGF22 binding: inactive; MLL AF4-AF9 inh: inactive; esBAF inh: inactive

How did O=C(O)c1cc(C2CC2)nn1-c1ccccc1 do in these assays?
Wnt act: inactive; SMARCA2 act: inactive; esBAF inh: inactive

How did COc1ccc(NC(=O)CSc2ccccc2)cn1 do in these assays?
FGF22 binding: 43; MITF act: inactive; MLL AF4-AF9 inh: inactive; Wnt act: inactive; SMARCA2 act: inactive; esBAF inh: inactive

How did Cc1noc(C)c1NC(=O)N(C)C[C@@H]1Oc2ccc(NC(=O)Cc3cn(C)c4ccccc34)cc2CC(=O)N([C@H](C)CO)C[C@H]1C do in these assays?
FGF22 binding: inactive; MLL AF4-AF9 inh: inactive; esBAF inh: inactive

How did COCC#Cc1cnc2c(c1)C(=O)N([C@H](C)CO)C[C@@H](C)[C@H](CN(C)C(=O)C1CCCCC1)O2 do in these assays?
FGF22 binding: inactive; esBAF inh: inactive

How did CC(C)c1ccc(N(C(=O)c2csnn2)C(C(=O)NC(C)(C)C)c2ccncc2)cc1 (stereo unspecified) do in these assays?
MITF act: inactive; SMARCA2 act: inactive; esBAF inh: 58

Results for Cc1noc(C)c1NC(=O)N(C)C[C@@H]1OCCCC[C@H](C)Oc2ccc(NC(=O)Cc3ccccc3)cc2C(=O)N([C@H](C)CO)C[C@H]1C ?
FGF22 binding: inactive; MLL AF4-AF9 inh: inactive; esBAF inh: inactive

How did CC(C)c1ccc(N=C2NN=C(c3cccs3)CS2)cc1 do in these assays?
FGF22 binding: inactive; MITF act: 100; MLL AF4-AF9 inh: inactive; Wnt act: inactive; SMARCA2 act: inactive

How did c1ccc(-c2nccc(-c3ccc4c(c3)OCO4)n2)cc1 do in these assays?
FGF22 binding: inactive; MITF act: inactive; MLL AF4-AF9 inh: inactive; Wnt act: inactive; SMARCA2 act: inactive; esBAF inh: 50.6

How did CCCN(C)C[C@H]1OCCCC[C@@H](C)Oc2ccc(NC(=O)NC3CCCCC3)cc2C(=O)N([C@@H](C)CO)C[C@H]1C do in these assays?
FGF22 binding: inactive; MLL AF4-AF9 inh: inactive; esBAF inh: inactive
